Inconclusive results are not listed. Active and inactive are the calls of the source. Unless noted, the call rests on the fitted dose curve; in most records, active means well fitted curve in the direction sought with a large enough effect; inconclusive means small, poorly fitted or top-dose-only effect, or another doubt; inactive means no such curve, though single readings can be large; an effect the other way counts as inactive or inconclusive.
How the values were obtained:
[1] = Quantitative High-Throughput drug screen in 47 multiple myeloma cell lines against the NCATS MIPE library collection: PCM6_Riken cell viability assay (AID 1919870); conditions: CellTiter-Glo ATP, 48 h; series mostly up to 45.8 µM; further: nearly all actives have a fitted effect of over 30% in size; further: potency means the concentration at half of the fitted maximal effect
In short: (§1)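 500 cells/well per myeloma line exposed to pinned MIPE 4.0 compounds for 48 h at 37 °C, 5% CO2. Viability read as ATP by CellTiter-Glo luminescence, normalised to DMSO-only (100%) and media-only (0%) wells.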

[2] = Quantitative High-Throughput drug screen in 47 multiple myeloma cell lines against the NCATS MIPE library collection: RPMI8226_ATCC cell viability assay (AID 1919871); conditions: RPMI8226 myeloma viability, CellTiter-Glo ATP luminescence, 48 h; series mostly up to 45.8 µM; further: nearly all actives have a fitted effect of over 30% in size; further: potency means the concentration at half of the fitted maximal effect
In short: as §1

[3] = Quantitative High-Throughput drug screen in 47 multiple myeloma cell lines against the NCATS MIPE library collection: OPM2_DSMZ cell viability assay (AID 1919872); conditions: OPM2 myeloma viability, CellTiter-Glo ATP luminescence, 48 h; series mostly up to 45.8 µM; further: nearly all actives have a fitted effect of over 30% in size
In short: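 CellTiter-Glo luminescence (ATP) after 48 h compound exposure, 37C/5% CO2; 500 cells/well; MIPE 4.0 approved/investigational drugs pinned in; DMSO = 100%, media only = 0% viability.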

[4] = qHTS for identification of novel therapeutic agents for treatment of microphthalmiaassociated transcription factor (MiT) renal cell carcinoma (RCC) (AID 1963991); conditions: CellTiter-Glo, 48 h, stronger effect = lower value;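 further: curves scaled with 100% = DMSO viability and 0% = empty wells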
In short: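 UOK109/UOK124/UOK145 (TFE3 fusions, three partners); 500 cells/well; MIPE v4.0, 1912 cpds, 11 conc.; 48 h, 37 C; CellTiter-Glo, 15 min RT; lum. Norm.: DMSO 100%, empty 0%.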

[5] = Quantitative High-Throughput drug screen in 47 multiple myeloma cell lines against the NCATS MIPE library collection: KMS28BM_JCRB cell viability assay (AID 1919874); conditions: CellTiter-Glo ATP, 48 h; series mostly up to 45.8 µM; further: nearly all actives have a fitted effect of over 35% in size; further: potency means the concentration at half of the fitted maximal effect
In short: as §1

[6] = qHTS drug screen for cell cycle checkpoint inhibitors in PARPi-resistant BRCA-mutant ovarian cancer cell lines. (AID 1963452; calls by dose curve); conditions: PEO1/OlaR viability, CellTiter-Glo luminescence, 96 h, stronger effect = lower value
In short: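 PEO1, PEO4 and PEO1/OlaR ovarian cancer cells, 600 per well, exposed 96 h at 37C to a dilution series. Viability read by CellTiter-Glo luminescence, normalized to DMSO and empty wells; activity summarized as Z-AUC.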

[7] = Quantitative High-Throughput drug screen in 47 multiple myeloma cell lines against the NCATS MIPE library collection: KMS11_JCRBsus cell viability assay (AID 1919873); conditions: KMS11 myeloma viability, CellTiter-Glo ATP luminescence, 48 h; series mostly up to 45.8 µM; further: nearly all actives have a fitted effect of over 50% in size; further: potency means the concentration at half of the fitted maximal effect
In short: as §1

[8] = qHTS profiling for inhibitors of Plasmodium falciparum proliferation (AID 504749);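 further: 0% = DMSO vehicle and full inhibition = artemisinin control; nearly all actives have a fitted effect of over 60% in size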; conditions: P. falciparum in erythrocytes, SYBR Green DNA, 72 h, at 12.8 µM (top of the series)
In short: (§2)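 P. falciparum-infected erythrocytes (0.3% parasitemia, 2.5% hematocrit) incubated with compound 72 h at 37 C, 5% CO2. Parasite DNA detected by SYBR Green after lysis, overnight at room temperature; normalised to 0.29 uM artemisinin and DMSO.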

3D7 = assay: as above; conditions: P. falciparum in erythrocytes, SYBR Green DNA, 72 h; series mostly up to 28.7 µM
In short: as §2

[9] = TFE3-RCC UOK109 viability, measured here: UOK109 Z-AUC
[10] = TFE3-RCC viability, measured here: UOK124 Z-AUC
[11] = TFE3-RCC viability, measured here: UOK145 Z-AUC
[12] = measured here: PEO1 parental Z-AUC

Question: What does the source list for COc1ccc(C=CC(=O)Nc2ccccc2C(=O)O)cc1OC?
Answer: Potency [1]: inactive; Potency [2]: inactive; Potency [3]: inactive; z-score [4, 9]: 0.299; z-score [4, 10]: 1.48; z-score [4, 11]: -0.0429

Question: With CN1C(=O)C(Cc2c[nH]c3ccccc23)NC1=S (centres undefined) as the molecule, how does the Potency [1] read?
Answer: 3.72 µM (active)

Question: And the Potency [2]?
Answer: inactive

Question: And the Potency [3]?
Answer: inactive

Question: What about the Potency [5] of the same molecule?
Answer: inactive

Question: And the Z-AUC [6]?
Answer: -0.877 (inactive)

Question: What about the Z-AUC [6, 12] of the same molecule?
Answer: -0.326

Question: And the Z-AUC ([6]; measured here: PEO4 Z-AUC)?
Answer: -0.823

Question: And the z-score [4, 9]?
Answer: 0.322

Question: What about the z-score [4, 10] of the same molecule?
Answer: 0.546

Question: And the z-score [4, 11]?
Answer: 0.284

Question: For CN(C)c1ccc(-c2nc3ncc(Cl)c(N4CCN(CC(=O)Nc5nccs5)CC4)c3[nH]2)cc1, which Potency [1] is on record?
Answer: inactive

Question: And the Potency [2]?
Answer: 4.18 µM (active)

Question: And the Potency [7]?
Answer: 0.833 µM (active)

Question: And the Potency [5]?
Answer: 2.35 µM (active)

Question: What does the source list for NS(=O)(=O)c1cc(Cl)c(Cl)c(S(N)(=O)=O)c1?
Answer: Potency [1]: inactive; Potency [2]: inactive; Potency [3]: inactive; Potency [5]: inactive; Z-AUC [6]: 0.54 (inactive); Z-AUC [6, 12]: 0.261; Z-AUC ([6]; measured here: PEO4 Z-AUC): 0.359; z-score [4, 9]: 0.846; z-score [4, 10]: 0.351; z-score [4, 11]: 1.23; activity, negative = inhibition ([8]; parasite line A): 1.59% (inactive); activity, negative = inhibition ([8]; parasite line B): 6.65% (inactive); Potency (3D7): inactive

Question: Which results are given for CC(=O)N1CCN(c2ccc(OCc3nn(C)c(C)c3-c3cccc4c(CCCOc5cc(C)c(Cl)c(C)c5)c(C(=O)O)n(Cc5cccnc5)c34)cc2)CC1?
Answer: Potency [1]: 16.6 µM (active); Potency [2]: inactive; Potency [7]: 20.9 µM (active); Potency [5]: 9.35 µM (active)

Question: Which Potency [1] does the source give for COc1ccc2nc3cc(Cl)ccc3c(Nc3cc(CN4CCCC4)c(O)c(CN4CCCC4)c3)c2n1 here?
Answer: 16.6 µM (active)

Question: And the Potency [2]?
Answer: 18.7 µM (active)

Question: What about the Potency [7] of the same molecule?
Answer: 16.6 µM (active)

Question: And the Potency [5]?
Answer: 23.5 µM (active)

Question: And the Z-AUC [6]?
Answer: 1.63 (inactive)

Question: What about the Z-AUC [6, 12] of the same molecule?
Answer: 0.591

Question: What about the Z-AUC ([6]; measured here: PEO4 Z-AUC) of the same molecule?
Answer: 1.29

Question: With CC(C)(OCc1nn(Cc2ccccc2)c2ccccc12)C(=O)O as the molecule, how does the Potency [1] read?
Answer: inactive

Question: And the Potency [2]?
Answer: inactive

Question: What about the Potency [7] of the same molecule?
Answer: inactive

Question: What about the Potency [5] of the same molecule?
Answer: inactive

Question: What about the Z-AUC [6] of the same molecule?
Answer: 1.03 (inactive)

Question: What about the Z-AUC [6, 12] of the same molecule?
Answer: 1.11

Question: And the Z-AUC ([6]; measured here: PEO4 Z-AUC)?
Answer: 1.54

Question: Which Potency [1] does the source give for CCNC(=O)CCCC=CC[C@@H]1[C@H](C=CC(O)CCc2ccccc2)[C@@H](O)C[C@@H]1O (some centres undefined) here?
Answer: inactive

Question: What about the Potency [2] of the same molecule?
Answer: 16.6 µM (active)

Question: And the Potency [5]?
Answer: 3.32 µM (active)

Question: And the z-score [4, 9]?
Answer: 1.02

Question: What about the z-score [4, 10] of the same molecule?
Answer: 0.311

Question: What about the z-score [4, 11] of the same molecule?
Answer: 1.41

Question: With COc1cc(F)c(C(C)C)cc1-c1ccc(C(F)(F)F)cc1CN1C(=O)O[C@H](c2cc(C(F)(F)F)cc(C(F)(F)F)c2)[C@@H]1C as the molecule, how does the Potency [1] read?
Answer: 23.5 µM (active)

Question: And the Potency [2]?
Answer: 1.66 µM (active)

Question: And the Potency [7]?
Answer: inactive

Question: What about the Potency [5] of the same molecule?
Answer: inactive

Question: What about the Z-AUC [6] of the same molecule?
Answer: 0.469 (inactive)

Question: And the Z-AUC [6, 12]?
Answer: 0.239

Question: And the Z-AUC ([6]; measured here: PEO4 Z-AUC)?
Answer: 0.327

Question: For O=S(=O)(NCCNCC=Cc1ccc(Br)cc1)c1cccc2cnccc12, which Potency [1] is on record?
Answer: 16.6 µM (active)

Question: What about the Potency [2] of the same molecule?
Answer: 20.9 µM (active)

Question: What about the Potency [5] of the same molecule?
Answer: 16.6 µM (active)

Question: For CN(C)CCOc1cc(-c2cn[nH]c2)ccc1NC(=O)C1COc2ccccc2O1 (centres undefined), which Potency [1] is on record?
Answer: 4.69 µM (active)

Question: And the Potency [2]?
Answer: inactive

Question: What about the Potency [5] of the same molecule?
Answer: 5.9 µM (active)

Question: For Cc1cccc(-c2[nH]c(C(C)(C)C)nc2-c2ccc3c(c2)OCO3)n1, which Potency [1] is on record?
Answer: 0.833 µM (active)

Question: What about the Potency [2] of the same molecule?
Answer: 16.6 µM (active)

Question: What about the Potency [5] of the same molecule?
Answer: 16.6 µM (active)

Question: What about the Z-AUC [6] of the same molecule?
Answer: -0.37 (inactive)

Question: And the Z-AUC [6, 12]?
Answer: -0.0617

Question: What about the Z-AUC ([6]; measured here: PEO4 Z-AUC) of the same molecule?
Answer: 0.278

Question: Which Potency [1] does the source give for Cc1ccc(NC(=O)c2cccc(N(C)C)c2)cc1NC(=O)c1ccc(O)cc1 here?
Answer: 0.418 µM (active)

Question: And the Potency [2]?
Answer: inactive

Question: What about the Potency [7] of the same molecule?
Answer: 4.18 µM (active)

Question: What about the Potency [5] of the same molecule?
Answer: 5.26 µM (active)

Question: And the Z-AUC [6]?
Answer: 1.75 (inactive)

Question: What about the Z-AUC [6, 12] of the same molecule?
Answer: 1.05

Question: What about the Z-AUC ([6]; measured here: PEO4 Z-AUC) of the same molecule?
Answer: 0.905

Question: For CCN1CCC(n2cc(CNc3cc(Cl)c4ncc(C#N)c(Nc5ccc(F)c(Cl)c5)c4c3)nn2)CC1, which Potency [1] is on record?
Answer: 20.9 µM (active)

Question: What about the Potency [2] of the same molecule?
Answer: 16.6 µM (active)

Question: What about the Potency [5] of the same molecule?
Answer: 20.9 µM (active)

Question: And the Z-AUC [6]?
Answer: -1.28 (inactive)

Question: And the Z-AUC [6, 12]?
Answer: -0.754

Question: And the Z-AUC ([6]; measured here: PEO4 Z-AUC)?
Answer: -1.71

Question: What does the source list for CCC[C@H](N[C@@H](C)C(=O)N1[C@@H]2CCCC[C@H]2C[C@H]1C(=O)O)C(=O)OCC?
Answer: Potency [1]: inactive; Potency [2]: 9.35 µM (active); Potency [5]: inactive; Z-AUC [6]: -0.443 (inactive); Z-AUC [6, 12]: -0.451; Z-AUC ([6]; measured here: PEO4 Z-AUC): -0.177; z-score [4, 9]: 0.586; z-score [4, 10]: 0.337; z-score [4, 11]: 0.752

Question: Which results are given for O=C(Nc1ncc(SCCN2CCCC2)s1)[C@]1(c2ccc(S(=O)(=O)C3CC3)cc2)C[C@@H]1C1CCCCC1?
Answer: Potency [1]: 8.33 µM (active); Potency [2]: 23.5 µM (active); Potency [5]: 8.33 µM (active)

Question: For O=C(NC[C@H](O)CO)c1ccncc1Nc1ccc(I)cc1F, which Potency [1] is on record?
Answer: 16.6 µM (active)

Question: What about the Potency [2] of the same molecule?
Answer: 0.833 µM (active)

Question: What about the Potency [7] of the same molecule?
Answer: 2.64 µM (active)

Question: What about the Potency [5] of the same molecule?
Answer: inactive

Question: What about the Z-AUC [6] of the same molecule?
Answer: -0.995 (inactive)

Question: What about the Z-AUC [6, 12] of the same molecule?
Answer: -0.351

Question: And the Z-AUC ([6]; measured here: PEO4 Z-AUC)?
Answer: -0.367

Question: Which Potency [1] does the source give for CCCCC(C)(C)[C@H](O)C=C[C@H]1[C@H](O)CC(=O)[C@H]1CC=CCCCC(=O)O here?
Answer: 26.4 µM (active)

Question: And the Potency [2]?
Answer: 8.33 µM (active)

Question: What about the Potency [5] of the same molecule?
Answer: inactive

Question: And the Z-AUC [6]?
Answer: 0.66 (inactive)

Question: What about the Z-AUC [6, 12] of the same molecule?
Answer: 0.266

Question: What about the Z-AUC ([6]; measured here: PEO4 Z-AUC) of the same molecule?
Answer: 0.726
